Assay [1] has as its system Human papillomavirus type 1a protein E7 (residues 44-93). Put plainly: HPV1a E7 fragment binders on microarrays, primary screen, biochemical, small-molecule microarray, residues 44-93, 635 nm fluorescence (AID 1108).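 Note: E7 fragment applied at 1 µg/mL in TBST for 1 h at 4 C; score combines spot fluorescence with its signal to noise ratio.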 The settings on record: small-molecule microarray binding, fluorescence 635 nm; higher = more signal.
Assay [2] is described as follows: modulators of HCV replicon luciferase signal, primary screen, HCV replication inhibitor project, Huh7 cells, luciferase reporter (AID 1109).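 Note: huh7 hepatoma cells harbouring a luciferase neomycin HCV replicon reporter; luciferase luminescence as measure of HCV replicon replication; test concentration not given here.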 The conditions noted are these: 48 h, higher = more signal. A general note: Replicon systems follow genome replication, usually without infectious particles.
Assay [3] has as its target Left-right determination factor 2 (Homo sapiens) (UniProt O00292). In words: LEFTY2 binders on small-molecule microarrays, primary screen, biochemical, small-molecule microarray, 635 nm fluorescence scan (AID 1110). The conditions noted are these: LEFTY2 binding, higher = more signal.
The target in assay [4] is Calmodulin-1 (Homo sapiens) (UniProt P0DP23). Put plainly: CALM1 binders on microarrays, EGTA buffer, profiling panel, biochemical, small-molecule microarray, Cy5-labelled CALM1 (AID 1111).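 Note: labelled calmodulin applied in Tris saline Tween buffer holding calcium plus EGTA and DTT.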 The settings on record: Cy5-CALM1 binding fluorescence, higher = more signal.
For assay [5] the target is unchanged. In words: calcium-bound CALM1 binders on microarrays, profiling panel, artefact control for SMM control-protein annotation, biochemical, small-molecule microarray, Cy5-labelled CALM1, plus calcium (AID 1112).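 Note: score merges spot fluorescence with signal to noise from triplicate slides.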 The settings on record: Cy5-CALM1 binding fluorescence, higher = more signal.
The nature of assay [6]: small-molecule microarray binders of probe aWnt5a, primary screen, biochemical, biotinylated probe, 635/667 nm fluorescence (AID 1113).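 Note: score merges 667 nm fluorescence intensity with signal-to-noise per printed feature.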 The settings on record: higher = more signal.
The nature of assay [7]: small-molecule microarray binders of probe aShh, primary screen, biochemical, biotinylated probe, 635/667 nm fluorescence (AID 1114).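 Note: probe is biotin-labelled aShh protein from a stem cell growth factor screen; measures binding of labelled protein to compounds printed on the slide; score merges feature fluorescence at 667 nm with signal-to-noise.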 The settings on record: higher = more signal.
A short description of assay [8]: small-molecule microarray binders of probe aNog, primary screen, biochemical, biotinylated probe, 635/667 nm fluorescence (AID 1115).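 Note: probe is biotinylated aNog protein used at 0.15 µg/mL for 1 h at 4 C; z-score combines 667 nm fluorescence of each spot with its signal to noise.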 The settings on record: higher = more signal.
Assay [9] concerns the target Torsin-1A-interacting protein 1 (Homo sapiens) (UniProt Q5JTV8). Put plainly: LAP1 binders from COS7 cell lysate, primary screen, small-molecule microarray, 635/667 nm fluorescence (AID 1116). The conditions noted are these: COS7-hLAP1 lysate binding, 635 nm fluorescence, higher = more signal.
Assay [10] addresses Alpha-bungarotoxin (Bungarus multicinctus) (UniProt P60615). In words: alpha-bungarotoxin binders on microarray, profiling panel, artefact control for SMM control protein annotation, biochemical, small-molecule microarray, Alexa647 label, 635/667 nm fluorescence (AID 1117). The conditions noted are these: alpha-BTX-A647 binding fluorescence, higher = more signal.
The target of assay [11] is Albumin (Bos taurus) (UniProt P02769). In words: bovine serum albumin binders on microarray, profiling panel, artefact control for SMM control protein annotation, biochemical, small-molecule microarray, Alexa647 label, 635/667 nm fluorescence (AID 1118).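 Note: score merges 667 nm emission intensity and signal-to-noise per printed compound spot.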 The conditions noted are these: BSA-A647 binding, fluorescence 635 nm, higher = more signal.
The nature of assay [12]: small-molecule microarray binders of probe aXIP, primary screen, biochemical, NeuroSMM set, 635/667 nm fluorescence (AID 1119).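 Note: probe is the protein aXip251-270 applied at 1 µg/mL to compound-printed slides; binding of probe to printed compounds measured as 667 nm fluorescence plus signal to noise.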 The conditions noted are these: higher = more signal, called active from +8 up or from −8 down.
The nature of assay [13]: small-molecule binders of probe aNOTCH3, primary screen, biochemical, small-molecule microarray, 635/667 nm fluorescence (AID 1120).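 Note: probe is a biotin-tagged antibody raised against NOTCH3 rather than NOTCH3 protein; score merges spot fluorescence near 667 nm with spot signal to noise.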 The settings on record: higher = more signal.
Assay [14] in a line: small-molecule binders of probe aNOTCH2, primary screen, biochemical, small-molecule microarray, 635/667 nm fluorescence (AID 1121).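 Note: score merges feature fluorescence read at 667 nm with its signal to noise.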 The settings on record: higher = more signal.
Assay [15] deals with Carbonic anhydrase 2 (Homo sapiens) (UniProt P00918). Put plainly: CAII small-molecule binders, profiling panel, biochemical, small-molecule microarray, Alexa647-labelled CAII (AID 1122). The conditions noted are these: CAII-A647 binding fluorescence, higher = more signal.
Assay [16] is described as follows: COS7 lysate on small-molecule microarray, probe aHis, 635 nm (AID 1123).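 Note: z-score combines 667nm fluorescence intensity with signal-to-noise per printed compound spot.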 The conditions noted are these: COS7 cell lysate, fluorescence, higher = more signal.
A short description of assay [17]: compound binding in COS7 lysate, probe aLAP1, primary screen, cell lysate, small-molecule microarray (AID 1124).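 Note: lysate comes from COS7 cells expressing LAP1 and is applied at 0.3 µg/mL; score merges spot fluorescence near 667 nm with signal-to-noise over triplicate slides.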 The conditions noted are these: probe aLAP1, fluorescence, higher = more signal.
For assay [18], the system named is Sam68 (KHDRBS1). Put plainly: Sam68 small-molecule binders, primary screen, biochemical, small-molecule microarray, 635 nm fluorescence (AID 1125).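 Note: score merges 667 nm channel intensity with signal to noise over triplicate slides.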 The conditions noted are these: small-molecule microarray binding, higher = more signal.
Assay [19] has as its system Chordin-like protein 2 (CHRDL2). In words: CHRDL2 small-molecule binders, primary screen, biochemical, small-molecule microarray, 635 nm fluorescence (AID 1126).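 Note: printed compound slides probed with Chrdl2 protein at 4 µg/mL for 1 h at 4 C; score merges 667 nm emission intensity with signal to noise over three replicate slides.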 The conditions noted are these: small-molecule microarray binding, fluorescence 635 nm; higher = more signal.
Assay [20] concerns the target Concanavalin-A (Canavalia ensiformis) (UniProt P02866). Put plainly: ConA small-molecule binders, primary screen, artefact control for SMM control protein annotation, biochemical, small-molecule microarray, Alexa647 label, 635 nm (AID 1127).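 Note: z combines 667 nm emission intensity with signal-to-noise across three replicate slides.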 The settings on record: ConA-A647 binding fluorescence, higher = more signal.

These results are taken from PubChem BioAssay.

Structures are written as SMILES. The source made the active and inactive calls.

Sequence of Alpha-bungarotoxin (Bungarus multicinctus) (P60615 whole entry, looked up): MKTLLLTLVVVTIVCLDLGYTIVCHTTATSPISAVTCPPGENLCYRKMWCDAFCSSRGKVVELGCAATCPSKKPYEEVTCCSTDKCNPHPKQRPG
Sequence of Albumin (Bos taurus) (P02769 whole entry, looked up): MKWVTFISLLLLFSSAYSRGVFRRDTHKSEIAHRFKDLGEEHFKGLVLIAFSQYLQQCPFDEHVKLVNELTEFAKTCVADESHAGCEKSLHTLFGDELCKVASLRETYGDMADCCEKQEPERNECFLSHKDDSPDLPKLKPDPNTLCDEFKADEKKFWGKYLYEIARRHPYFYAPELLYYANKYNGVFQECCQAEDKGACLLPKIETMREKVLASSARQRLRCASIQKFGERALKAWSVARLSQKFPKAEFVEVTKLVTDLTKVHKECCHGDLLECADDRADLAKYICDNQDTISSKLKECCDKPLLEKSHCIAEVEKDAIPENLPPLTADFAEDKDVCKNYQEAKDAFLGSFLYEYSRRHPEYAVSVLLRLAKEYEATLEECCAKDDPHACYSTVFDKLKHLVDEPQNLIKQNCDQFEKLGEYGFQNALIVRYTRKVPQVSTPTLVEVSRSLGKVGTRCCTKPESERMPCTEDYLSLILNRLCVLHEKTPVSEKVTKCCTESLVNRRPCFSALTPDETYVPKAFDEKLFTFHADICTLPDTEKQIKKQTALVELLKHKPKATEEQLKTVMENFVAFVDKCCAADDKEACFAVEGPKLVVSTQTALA
Sequence of Concanavalin-A (Canavalia ensiformis) (P02866 whole entry, looked up): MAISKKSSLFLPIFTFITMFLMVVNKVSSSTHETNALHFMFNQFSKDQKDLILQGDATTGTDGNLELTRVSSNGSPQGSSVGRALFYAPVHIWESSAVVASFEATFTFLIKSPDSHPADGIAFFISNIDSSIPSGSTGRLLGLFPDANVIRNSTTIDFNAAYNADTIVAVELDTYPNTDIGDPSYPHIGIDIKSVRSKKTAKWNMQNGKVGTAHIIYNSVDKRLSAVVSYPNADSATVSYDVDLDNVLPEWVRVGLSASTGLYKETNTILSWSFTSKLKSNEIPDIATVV
Sequence of Left-right determination factor 2 (Homo sapiens) (O00292 whole entry, looked up): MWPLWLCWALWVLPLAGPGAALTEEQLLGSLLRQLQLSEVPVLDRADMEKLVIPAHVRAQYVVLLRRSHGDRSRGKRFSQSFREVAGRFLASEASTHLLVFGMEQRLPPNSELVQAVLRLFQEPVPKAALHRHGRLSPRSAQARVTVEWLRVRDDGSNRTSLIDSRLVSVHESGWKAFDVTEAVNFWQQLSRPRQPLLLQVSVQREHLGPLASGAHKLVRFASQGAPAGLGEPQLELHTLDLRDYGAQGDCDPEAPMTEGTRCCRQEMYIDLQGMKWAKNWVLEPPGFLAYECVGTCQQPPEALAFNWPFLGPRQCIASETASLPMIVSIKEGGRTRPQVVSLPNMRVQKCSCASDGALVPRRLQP
Sequence of Torsin-1A-interacting protein 1 (Homo sapiens) (Q5JTV8 whole entry, looked up): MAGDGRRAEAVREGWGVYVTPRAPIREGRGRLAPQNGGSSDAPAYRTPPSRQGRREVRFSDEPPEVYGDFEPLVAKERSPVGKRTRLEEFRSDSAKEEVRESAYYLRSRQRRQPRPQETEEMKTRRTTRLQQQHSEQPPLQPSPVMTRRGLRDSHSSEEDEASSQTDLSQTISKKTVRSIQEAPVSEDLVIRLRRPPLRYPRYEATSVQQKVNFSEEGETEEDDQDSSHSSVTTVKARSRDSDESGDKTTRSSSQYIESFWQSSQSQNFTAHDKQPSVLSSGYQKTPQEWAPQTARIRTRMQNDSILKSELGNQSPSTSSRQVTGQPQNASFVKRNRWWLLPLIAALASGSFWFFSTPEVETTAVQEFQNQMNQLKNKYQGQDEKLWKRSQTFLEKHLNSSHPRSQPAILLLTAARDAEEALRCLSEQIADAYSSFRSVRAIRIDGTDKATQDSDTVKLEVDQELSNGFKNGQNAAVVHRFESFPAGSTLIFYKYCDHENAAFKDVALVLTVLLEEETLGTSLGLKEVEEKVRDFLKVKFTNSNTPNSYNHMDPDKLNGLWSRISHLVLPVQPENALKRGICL

On to `Cc1ccc(C(C)CC(O)C2C=CC3C(=O)NC(=O)C3N2Nc2ccccn2)o1` (stereo not given), for which the composite z-score in [1] is 0.0598; in assay [3], 0.479; in [4], -0.409; in assay [5] it was -0.743; in assay [6] it was -0.1; in assay [7] it was -0.0626. The composite z-score in [8] is -0.0863; in assay [9] it was 0.773; in assay [10] it was -0.0054; in [11] it was -0.5; in assay [13] it was 0.237; in assay [14], -0.106. Besides, the composite z-score is 0.887 in assay [15]; 0.305 in assay [16]; 0.149 in assay [17]; 0.259 in assay [18]; 0.676 in [19]; -0.336 in assay [20]. This compound also registered a z-score in assay [2] of -0.146. Besides, the composite Z-score in assay [12] is 0.598 (inactive).
`COC(=O)[C@@]1(Cc2ccc(OC)cc2)[C@H]2c3cc(C(=O)N(C)C)n(CCSCCO)c3C[C@H]2CN1C(=O)c1ccccc1`: the composite z-score in [1] was 1.39; in assay [3] it was -0.675; in assay [4], 2.02; in assay [5] it was 0.954; in assay [6], 0.149; in [7] it was 0.234. Further, the composite z-score in assay [8] is -0.553; in assay [9], 0.904; in [10], 0.569; in assay [11], 0.905; in assay [13], 0.182; in [14], 0.407. The composite z-score in [15] was 0.844; in assay [16], 2.4; in assay [17] it was -0.0747; in assay [18], 1.23; in assay [19], -0.186; in assay [20], 1.13. Moreover, in assay [2], the z-score was -1.41. The composite Z-score in [12] is -0.786 (inactive).
With `NC(=O)NCC#Cc1ccc2c(c1)[C@]1(C(=O)N2)[C@H](C(=O)NC[C@H](O)c2ccccc2)[C@H]2C(=O)O[C@H](c3ccccc3)[C@H](c3ccccc3)N2[C@@H]1c1ccccc1OCCO`, the composite z-score in [1] is 1.41; in assay [3], -0.914; in assay [4], 0.103; in [5] it was -0.134; in [6], -0.139; in assay [7], -0.301. Further, the composite z-score in [8] is 0.665; in [9], 0.433; in assay [10], 3.26; in assay [11], 0.308; in [13] it was -0.0003; in assay [14] it was -0.164. The composite z-score is 0.539 in assay [15]; 1.54 in [16]; 0.564 in [17]; 0.854 in assay [18]; -0.769 in assay [19]; 0.913 in assay [20]. In addition, the z-score in assay [2] is -1.49. In [12], the composite Z-score was 0.15 (inactive).
Take `COC(=O)[C@@]1(Cc2ccc(F)cc2)[C@H]2c3cc(C(=O)N(C)C)n(Cc4ccccn4)c3C[C@H]2CN1C(=O)c1ccccc1`: the composite z-score was 1.4 in [1]; 0.256 in [3]; 0.63 in assay [4]; 0.681 in assay [5]; -0.195 in assay [6]; -0.333 in assay [7]. For the same compound, the composite z-score in assay [8] is 0.535; in assay [9], 1.11; in assay [10] it was 0.0404; in assay [11], 0.979; in assay [13], 1.15; in assay [14] it was -0.168. The composite z-score in assay [15] was 0.908; in assay [16] it was 2.46; in assay [17] it was 1.08; in [18], 1.19; in assay [19], -0.552; in assay [20] it was 0.481. The same compound displayed a z-score in assay [2] of -1.39. In assay [12], the composite Z-score was -0.91 (inactive).
With `COc1ccc([Si](C)(C)[C@H]2[C@H](CCO)O[C@@]3(C(=O)N(Cc4ccccc4)c4ccc(N5C(=O)COc6ccccc65)cc43)[C@@H]2C)cc1`, the composite z-score in [1] is -1.13; in [3], 0.206; in [4] it was 1.44; in assay [5], 1.12; in assay [6], -0.136; in assay [7], 0.108. Besides, the composite z-score in [8] was -0.487; in [9] it was 0.216; in [10], 0.662; in [11], 0.449; in [13], -0.0431; in assay [14] it was -0.0552. In addition, the composite z-score in assay [15] is 0.443; in [16], 0.69; in [17], 0.11; in assay [18] it was -0.101; in [19], -0.516; in assay [20], 0.211. In assay [2], the z-score is -4.64. The composite Z-score in assay [12] was 0.412 (inactive).
As for `COC(=O)[C@@]1(Cc2ccc(OC)cc2)[C@H]2c3cc(C(=O)N(C)C)n(Cc4ccc(OC)c(OC)c4)c3C[C@H]2CN1C(=O)c1ccccc1`, the composite z-score in [1] came to 1.46; in assay [3] it was 0.0549; in assay [4] it was 1.8; in [5] it was 1.08; in assay [6], 0.294; in [7], 0.173. The composite z-score was determined as 1.03 in [8]; 1.15 in assay [9]; 1.73 in [10]; 0.857 in [11]; 0.391 in [13]; 0.218 in assay [14]. Moreover, the composite z-score in [15] was 0.587; in [16] it was 3.17; in assay [17] it was 0.457; in assay [18], 1.29; in assay [19], -0.885; in assay [20] it was 0.96. The compound also registered a z-score in assay [2] of -1.09. The composite Z-score in assay [12] was -0.327 (inactive).
On to `CCCCCN1CC=CC23O[C@@H]4C=CCCOC(=O)C4[C@H]2C(=O)N(CCCO)[C@@H]3C1=O` (stereo not given in full), for which the composite z-score in [1] is -0.337; in assay [3], -0.43; in assay [4], -0.162; in [5], -0.591; in [6], -0.198; in assay [7], -0.283. In addition, the composite z-score in [8] is -0.0125; in assay [9], -0.643; in assay [10], -0.546; in assay [11], 0.538; in assay [13] it was -0.157; in assay [14] it was -0.155. Further, the composite z-score in assay [15] is 0.343; in assay [16], -0.0684; in assay [17], 0.0581; in assay [18] it was -0.0504; in assay [19] it was -0.277; in [20], 0.121. In assay [2], this compound showed a z-score of -0.726. For the same compound, the composite Z-score in assay [12] is 0.33 (inactive).
Turning to `COc1cc2c(cc1O)C(c1ccc(CN3CCCC3)cc1)N(Cc1sc3ccccc3c1Cl)CC2` (stereo not given), the composite z-score is 0.573 in assay [1]; 0.82 in assay [3]; 0.26 in assay [4]; -0.935 in assay [5]; -0.0036 in assay [6]; -0.0626 in [7]. In addition, the composite z-score in [8] was 0.151; in assay [9], 0.0494; in [10], 0.518; in assay [11], -0.185; in [13], 0.0394; in assay [14], -0.0861. For the same compound, the composite z-score in assay [15] is 0.752; in [16], 0.415; in assay [17], 0.179; in assay [18], -0.209; in assay [19], 1.05; in [20], 1.11. In assay [2], this compound had a z-score of -2.57. The composite Z-score in assay [12] was 0.0786 (inactive).
